# CYP2C9 act = activators of human CYP2C9 | P11712 | recombinant CYP2C9, luciferin-H conversion, luminescence; active compounds read high; factor 1 = untreated enzyme, 0 = blocked | activation factor at 5 µM | actives 1.4% (n = 96,000);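 active = activation factor of 2 or more for CYP2C9 at a 5 µM dose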;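 also: 0 = sulfaphenazole-blocked wells and 1 = vehicle-only wells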
# CYP2C19 inhib = inhibitors of human CYP2C19; CYP2C19 Supersomes, luciferin-H EGE luminescence, 30 min; inhibition, % at 5 µM; actives 21% (n = 96,000);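 active = CYP2C19 inhibition above a set limit at 5 µM in the primary screen, cut at about 50% in these data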;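 also: plate controls were negative control wells for no effect and 2.5 mM tranylcypromine positive control for full effect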
# Target sequence (P33261 whole entry, looked up): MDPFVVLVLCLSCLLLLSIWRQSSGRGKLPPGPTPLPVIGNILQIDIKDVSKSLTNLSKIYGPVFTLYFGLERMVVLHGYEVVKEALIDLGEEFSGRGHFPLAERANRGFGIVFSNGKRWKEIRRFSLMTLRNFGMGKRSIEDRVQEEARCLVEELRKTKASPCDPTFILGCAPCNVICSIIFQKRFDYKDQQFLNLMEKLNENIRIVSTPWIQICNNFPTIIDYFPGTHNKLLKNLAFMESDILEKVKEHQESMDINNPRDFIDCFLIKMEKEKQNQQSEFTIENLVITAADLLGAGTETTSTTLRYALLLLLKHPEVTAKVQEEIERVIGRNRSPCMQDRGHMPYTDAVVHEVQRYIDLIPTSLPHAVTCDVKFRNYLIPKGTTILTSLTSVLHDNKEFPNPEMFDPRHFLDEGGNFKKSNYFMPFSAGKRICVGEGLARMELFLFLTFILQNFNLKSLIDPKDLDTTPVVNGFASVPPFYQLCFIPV
# CYP2C19 act = increases human CYP2C19 enzyme activity. P33261. recombinant CYP2C19, luciferin-H EGE luminescence; active compounds read high; 0 = fully inhibited enzyme, 1 = untreated enzyme. activation factor at 5 µM. 96,000 tested, under 10 active;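 active = activation factor of at least 2 at 5 µM in the primary screen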;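 also: 0 = wells with 2.5 mM tranylcypromine and 1 = vehicle-only wells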
# Cav32 inh = inhibitors of human Cav3.2 T-type calcium channel; O95180; Cav3.2-expressing cells, Fluo-4 calcium fluorescence FDSS; active compounds read low; B-score at 10 µM; actives 4% (n = 100,000); AID 449739;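 active = single-dose well whose peak fluorescence ratio is a statistical outlier from its plate by either plate-standardised score or position-corrected B-score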
# CYP2C9 inh = blocks human cytochrome P450 2C9; inhibition, % at 5 µM; CYP2C9 Supersomes, luciferin-H conversion, luminescence; AID 777; actives 20% (n = 96,000);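 active = blocking of liver enzyme CYP2C9 beyond about 50% at 5 µM, limit read from the data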
# * marks the source's active call; other numbers are inactive results; . = not tested or not shown. In the library only some 27% were active in any assay of this set; here they are far more common.
SMILES,CYP2C9 act,CYP2C19 inhib,CYP2C19 act,Cav32 inh,CYP2C9 inh
COCCN(CC(=O)NCc1ccc2c(c1)OCO2)C(=O)CCC(=O)Nc1nccs1,.,.,.,-0.81,.
CC1(C)Oc2ccc(C#N)cc2[C@@H](N2CCCC2=O)[C@@H]1O,.,.,.,0.77,.
CCC(=O)Nc1cc(-c2nn(C)c(=O)c3ccccc23)ccc1N1CCOCC1,0.4,34,0.7,.,62*
CC1CCCN(S(=O)(=O)c2cc(Cl)ccc2Cl)C1 (stereo unspecified),2.4*,96*,0,-2.3,-142
O=C(/C=C\Nc1ccccn1)c1ccc(Cl)cc1,1.2,24,0.8,0.34,-24
O=C(CCn1c(=O)c2ccccc2n(CC(=O)NC2CCCC2)c1=O)NCc1ccco1,0.5,16,0.8,0.81,54*
Cc1cc(C)n(C(=O)C2CCCN2S(=O)(=O)c2ccc(Cl)cc2)n1 (stereo unspecified),0.8,39,0.6,.,22
CCOC(=O)N1CCC(N(C(=O)Nc2ccc(CC)cc2)C(C)CC)CC1 (stereo unspecified),0.8,15,0.9,-2,24
Cn1c(=O)c2c(=O)cc(NNC(=O)C(C)(C)C)[nH]c2n(C)c1=O,0.6,1,1,0.97,37
O=C(Cc1ccccc1)NC(Nc1ccccc1)C(Cl)(Cl)Cl (stereo unspecified),0.3,82*,0.2,-4.2*,73*
Cc1cc(C)nc(NS(=O)(=O)c2ccc(NC(=O)CCCN3C(=O)c4ccccc4C3=O)cc2)n1,0.7,28,0.7,-0.97,33
Cn1c(CSc2ccccc2)c(C#N)c2ccccc21,1.3,75*,0.2,-2.2,-26
CCOC(=O)N1CCC(NS(=O)(=O)c2cc(Br)cc3c2N(C(=O)CC)CC3)CC1,1,21,0.8,.,3
CCOC(=O)c1ccc(Oc2nc(NC(C)(C)C)nc(N(C)C)n2)cc1,0.1,84*,0.2,-7.1*,88*
COC(=O)[C@]12C(=O)C(C)=C(O)[C@@]1(C)C(C)=CC1[C@@]34CC[C@@H](OC(C)=O)C(C)(C)C3C(C[C@]12C)OC4=O (stereo partly specified),.,.,.,-0.33,.
CCOc1cc(S(=O)(=O)N(Cc2ccccc2)Cc2ccccc2)c(OCC)cc1-n1cnnn1,0.6,24,0.8,.,41
O=C(CSc1nnc(-c2ccc(Cl)cc2)n1Cc1ccco1)NCc1ccc2c(c1)OCO2,0.4,38,0.6,-5.3*,56*
CCOC(=O)c1[nH]c2cc(OC)c(OC)cc2c1N,0.8,72*,0.3,0.96,18
Cc1noc(C)c1C(=O)N1CCN(Cc2ccccc2)CC1,0.9,91*,0.1,0.49,10
CCCc1cc(=O)n2c([nH]c3ccccc32)c1C#N,0.4,-2,1,-0.22,56*
CCC(NS(=O)(=O)c1ccc(C)cc1)C(=O)N1CCC2(O)CCCCC2C1 (stereo unspecified),1.4,0,1,.,-35
CC1(C)Oc2ccc(C(=O)N3CCCC3)cc2N(CC(=O)NCc2ccccc2)C1=O,0.9,26,0.7,1.1,13
CN(CCCNC(=O)C1CCC(=O)N1Cc1ccc(F)cc1)c1ccccc1 (stereo unspecified),1,21,0.8,0.14,3
CCC(C)NC(=O)CNC(=O)Cn1c(C)cc2ccccc2c1=O (stereo unspecified),1.2,11,0.9,-0.11,-24
c1cncc(-c2nnc(SCc3nc4ccccc4[nH]3)o2)c1,0.6,70*,0.3,0.4,39
SMILES,CYP2C9 act,CYP2C19 inhib,CYP2C19 act,Cav32 inh,CYP2C9 inh
CNC(=O)CN(Cc1ccccc1)S(=O)(=O)c1ccccc1,0.9,59*,0.4,0.47,14
O=C(Nc1ccccc1)/C(=C/c1ccccc1)c1ccccc1,.,.,.,-2.4,.
O=C(COc1ccc(S(=O)(=O)NC2CCCCC2)cc1)NCc1cccnc1,0.7,-10,1.1,-0.35,30
COC(=O)C1=NN(c2ccccc2)C2(S1)S/C(=C\c1ccccc1)C(=O)N2c1ccccc1 (stereo unspecified),0.5,88*,0.1,-1,54*
CCCNC(=O)c1ccc2c(c1)C1C3CCC(C3)C1C(c1ccccc1)N2 (stereo unspecified),0,89*,0.1,-5*,100*
CCOC(=O)CSc1nnc([C@H](Cc2ccccc2)NC(=O)OC(C)(C)C)o1,1,41,0.6,-0.56,1
Cc1ccc(C2CC2C(=O)NNC(=S)Nc2ccc(Cl)cc2)cc1 (stereo unspecified),.,.,.,-10*,.
COC(=O)[C@@H]1C[C@@]2(O)[C@@H](O)[C@@H](O)[C@@H](O)C[C@H]2N1C/C=C/c1ccccc1,.,.,.,1.5,.
O=C(Nc1ccc2oc(-c3ccncc3)nc2c1)c1cccs1,0.2,28,0.7,1.1,85*
CCOC(=O)/C=c1\s/c(=C\c2c(OC)ccc3ccccc23)c(=O)n1CC(=O)NCC1CCCO1 (stereo unspecified),0.6,57*,0.4,-5.7*,41
COc1cc(S(=O)(=O)NCCN2CCOCC2)c(OC)cc1Cl,0.9,65*,0.4,-0.56,12
CNC(=O)c1ccsc1NC(=O)c1ccc(Cl)s1,0.3,77*,0.2,.,68*
CCCCNC(=O)c1onc(CSc2ccc(F)c(F)c2)c1C(=O)O,0.3,1,1,-0.82,73*
C=CC[C@]12C[C@@H](OC)C(=O)C=C1O[C@@H](c1ccc(OC)c(OC)c1)[C@H]2C,.,.,.,1.8,.
CNc1nc(C)nc(-c2ccccc2O)n1,2.1*,16,0.8,.,-112
CC(C)(C(=O)c1ccccc1)/[N+]([O-])=C/c1ccccc1F,.,.,.,0.62,.
CC(=O)Nc1cc(S(=O)(=O)Nc2ccc(C)cc2)c(C)cc1C,0.8,13,0.9,.,19
Cc1ccc(C(=O)N2CCN(c3cccc(Cl)c3)CC2)cc1C,1.3,71*,0.3,-2.1,-32
Cc1nn(-c2c(Cl)cc(Cl)cc2Cl)c(=O)c2ccccc12,0.8,48,0.5,-5*,16
CC(C)(C)C(=O)NC1(C(F)(F)F)C(=O)Nc2c1c(=O)[nH]c(=O)n2Cc1ccco1 (stereo unspecified),1,-8,1.1,.,-2
COc1ccc(C(=O)NCCn2cc(SCC(=O)N3CCOCC3)c3ccccc32)cc1,0.8,14,0.9,0.79,24
O=C(N/N=C/c1ccc(O)cc1)c1csc2ccccc12,3*,19,0.8,-0.77,-199
COCCn1c(-c2ccc(OC(F)(F)C(F)C(F)(F)F)cc2)nc2c1c(=O)[nH]c(=O)n2CC(C)C (stereo unspecified),0.8,28,0.7,-0.49,20
COc1ccccc1-n1cnc2cc(NC(=O)c3ccco3)ccc21,1.1,65*,0.3,-0.65,-6
O=C(Nc1ccc2c(c1)OCO2)c1ccc2nc[nH]c2c1,0.4,80*,0.2,0.69,56*
C[C@@H]1NC(=O)c2cc([N+](=O)[O-])cc(I)c2NCCCC[C@@H](C(N)=O)NC(=O)[C@H](CCC(=O)O)NC1=O,.,.,.,0.46,.
Cc1cnc(C(=O)OCC(=O)NC(C)C)cn1,0.7,-1,1,2,29
c1ccc(-c2csc(N3CCN(c4ccccn4)CC3)n2)cc1,1.1,20,0.8,-0.57,-10
C=CCOC(=O)C1=C[C@@H](c2ccc3c(c2)OCO3)C[C@@H](OCc2ccc(CO)cc2)O1,.,.,.,-1.4,.
CCOc1ccccc1N(C(=O)CNS(=O)(=O)c1ccccc1)C(CC)C(=O)NCc1ccco1 (stereo unspecified),0.8,16,0.8,0.13,16
